Source: PubChem BioAssay (NCATS)
Values joined by “and” are separate entries in the source; they are usually repeats but may differ in a detail not shown here. Equal values may be shown once. Results filed as inconclusive are left out. Active and inactive are the calls of the source. Calls follow the shape of the dose curve; as a rule, active = well fitted curve in the direction sought with a large enough effect; inconclusive = small, poorly fitted or top-dose-only effect, or another doubt; inactive = no such curve, though single readings can be large; an effect the other way counts as inactive or inconclusive.

Assays:
KB-3-1 = assay: Cytotoxic Profiling of Annotated Libraries Using Quantitative High-Throughput Screening (AID 1296008); conditions: Five cell lines viability, CellTiter-Glo ATP luminescence, 48-72 h; max response: hits give low values; also: nearly all actives have a fitted effect of over 60% in size
In short: (§1)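 Cells exposed to compounds for 48 or 72 hr at 37 degrees Celsius. Viability read as ATP-coupled luminescence with CellTiter-Glo after 10 min at room temperature.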

NIH3T3 [1] = assay: as above; conditions: Five cell lines viability, CellTiter-Glo ATP luminescence, 48-72 h; max response: hits give low values
In short: as §1

HACAT = assay: qHTS assay to identify novel small-molecules to repurpose for Merkel cell carcinoma treatment (AID 1296009); conditions: MCC and control cell lines, CellTiter-Glo viability, 72 h; at 44.8 µM (top of the series) unless noted; also: nearly all actives have a fitted effect of over 60% in size
In short: (§2)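 Dose-response viability screen; 72 hr exposure at 37 degree celsius; CellTiter-Glo added, 10 min room temperature, luminescence read; RLUs scaled between no-cell and DMSO wells.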

MCC-13 = assay: as above; conditions: MCC and control cell lines, CellTiter-Glo viability, 72 h; series mostly up to 46 µM
In short: as §2

MCC-26 = assay: as above; conditions: MCC and control cell lines, CellTiter-Glo viability, 72 h; series mostly up to 46 µM
In short: as §2

MKL-1 = assay: as above; conditions: MCC and control cell lines, CellTiter-Glo viability, 72 h; series mostly up to 46 µM
In short: as §2

MKL-2 = assay: as above; conditions: MCC and control cell lines, CellTiter-Glo viability, 72 h; series mostly up to 46 µM
In short: as §2

UISO = assay: as above; conditions: MCC and control cell lines, CellTiter-Glo viability, 72 h; series mostly up to 46 µM
In short: as §2

WaGa = assay: as above; conditions: MCC and control cell lines, CellTiter-Glo viability, 72 h; series mostly up to 46 µM
In short: as §2

HEK293T [2] = assay: as above; conditions: MCC and control cell lines, CellTiter-Glo viability, 72 h; at 44.8 µM (top of the series) unless noted
In short: as §2

NIH3T3 [3] = assay: as above; conditions: MCC and control cell lines, CellTiter-Glo viability, 72 h; series mostly up to 44.8 µM
In short: as §2

C33A = assay: Primary qHTS to identify gynecologic anti-cancer compounds using libraries of approved drugs and bioactive compounds (AID 1345084); conditions: Gynecologic cancer cell panel viability, ATPlite luminescence, 48 h; series mostly up to 57.5 µM; also: nearly all actives have a fitted effect of over 55% in size
In short: (§3)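 Luminescence from the ATPlite ATP-monitoring reagent indicates viable cell number; lower signal means cytotoxicity. Cells received compound 16 h after seeding and were exposed for 48 h across five concentrations.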

CASKI = assay: as above; conditions: Gynecologic cancer cell panel viability, ATPlite luminescence, 48 h; series mostly up to 57.5 µM
In short: as §3

Es-2 = assay: as above; conditions: Gynecologic cancer cell panel viability, ATPlite luminescence, 48 h; series mostly up to 57.5 µM
In short: as §3

HeLa = assay: as above; conditions: Gynecologic cancer cell panel viability, ATPlite luminescence, 48 h; series mostly up to 57.5 µM
In short: as §3

Hek293T [4] = assay: as above; conditions: Gynecologic cancer cell panel viability, ATPlite luminescence, 48 h, control line for the selectivity index; series mostly up to 57.5 µM
In short: as §3

JEG-3 = assay: as above; conditions: Gynecologic cancer cell panel viability, ATPlite luminescence, 48 h; series mostly up to 57.5 µM
In short: as §3

OV90 = assay: as above; conditions: Gynecologic cancer cell panel viability, ATPlite luminescence, 48 h; series mostly up to 57.5 µM
In short: as §3

PA-1 = assay: as above; conditions: Gynecologic cancer cell panel viability, ATPlite luminescence, 48 h; series mostly up to 57.5 µM
In short: as §3

CAOV3 = assay: as above; conditions: Gynecologic cancer cell panel viability, ATPlite luminescence, 48 h; series mostly up to 57.5 µM
In short: as §3
% is scaled to controls: 0 for no effect and ±100 for the full control effect.

O=C(NCCCCN1CCOCC1)c1cc2ccccc2o1
inactive: outcome (KB-3-1) | max response (NIH3T3 [1]) 3.06% | outcome (HACAT) | Potency (MCC-13) | Potency (MCC-26) | Potency (MKL-1) | Potency (MKL-2) | Potency (UISO) | Potency (WaGa)

C[C@]12CC[C@@H]3c4ccc(O)cc4CC[C@H]3[C@H]1[C@@H](O)[C@@H](O)[C@H]2O
inactive: outcome (KB-3-1) | outcome (NIH3T3 [1]) | outcome (HACAT) | outcome (HEK293T [2]) | Potency (MCC-13) | Potency (MCC-26) | Potency (MKL-1) | Potency (NIH3T3 [3]) | Potency (UISO) | Potency (WaGa)

CCC[C@H](N[C@@H](C)C(=O)N1[C@@H]2CCCC[C@H]2C[C@H]1C(=O)O)C(=O)OCC
inactive: max response (KB-3-1) -1.21% | max response (NIH3T3 [1]) -10.8% | outcome (HACAT) | Potency (MCC-13) | Potency (MCC-26) | Potency (MKL-1) | Potency (MKL-2) | Potency (UISO) | Potency (WaGa)

Cc1cc2nc3c(=O)[nH]c(=O)nc-3n(CC(O)C(O)C(O)CO)c2cc1C (stereo unspecified)
inactive: max response (KB-3-1) 9.48% | outcome (NIH3T3 [1]) | outcome (HACAT) | Potency (MCC-13) | Potency (MCC-26) | Potency (MKL-1) | Potency (MKL-2) | Potency (NIH3T3 [3]) | Potency (UISO) | Potency (WaGa)

C=CC[N+]1([C@H]2C[C@H]3[C@@H]4CC[C@H]5C[C@H](O)[C@@H](N6CCOCC6)C[C@]5(C)[C@@H]4CC[C@]3(C)[C@H]2OC(C)=O)CCCC1
inactive: max response (KB-3-1) 8.47% | max response (NIH3T3 [1]) 4.84% | outcome (HACAT) | Potency (MCC-13) | Potency (MCC-26) | Potency (MKL-1) | Potency (MKL-2) | Potency (UISO) | Potency (WaGa)

Cc1cnc(-c2cc(N3CCN(C(=O)CCS(C)(=O)=O)CC3)ncc2Cl)c(C)c1
inactive: max response (KB-3-1) 3.56% and 2.16% | outcome (NIH3T3 [1]) | outcome (HACAT) | outcome (HEK293T [2]) | Potency (MCC-13) | Potency (MCC-26) | Potency (MKL-1) | Potency (MKL-2) | Potency (NIH3T3 [3]) | Potency (UISO) | Potency (WaGa) | Potency (C33A) | Potency (CASKI) | Potency (Es-2) | Potency (HeLa) | Potency (Hek293T [4]) | Potency (JEG-3) | Potency (OV90) | Potency (PA-1)

CC=C(C(=CC)c1ccc(O)cc1)c1ccc(O)cc1
inactive: max response (KB-3-1) -8.73% | max response (NIH3T3 [1]) -13.5% | outcome (HACAT) | Potency (MCC-13) | Potency (MCC-26) | Potency (MKL-1) | Potency (MKL-2) | Potency (UISO) | Potency (WaGa)

N#Cc1c(N(CC(=O)O)CC(=O)O)sc(C(=O)O)c1CC(=O)O
inactive: max response (KB-3-1) -1.51% | max response (NIH3T3 [1]) -3.52% | outcome (HACAT) | outcome (HEK293T [2]) | Potency (MCC-13) | Potency (MKL-1) | Potency (UISO) | Potency (WaGa)

CC(C)(CO)[C@@H](O)C(=O)NCCC(=O)O
inactive: max response (KB-3-1) 1.6% and 8.68% | max response (NIH3T3 [1]) -2.4% | outcome (HACAT) | outcome (HEK293T [2]) | Potency (MCC-13) | Potency (MCC-26) | Potency (MKL-1) | Potency (MKL-2) | Potency (UISO) | Potency (WaGa)

COc1ccc(-c2oc3c(CC=C(C)C)c(O)cc(O)c3c(=O)c2O)cc1
inactive: max response (KB-3-1) 6.49% | outcome (NIH3T3 [1]) | outcome (HACAT) | Potency (MCC-13) | Potency (MCC-26) | Potency (MKL-1) | Potency (MKL-2) | Potency (NIH3T3 [3]) | Potency (UISO) | Potency (WaGa)

CN(C)c1ccccc1CN1CCCN(Cc2ccccc2N(C)C)C1c1ccncc1
inactive: outcome (KB-3-1) | max response (NIH3T3 [1]) -1.17% | outcome (HACAT) | Potency (MCC-13) | Potency (MCC-26) | Potency (MKL-1) | Potency (MKL-2) | Potency (UISO) | Potency (WaGa)

C[C@@H](O)[C@H]1C(=O)N2C(C(=O)OCOC(=O)C(C)(C)C)=C(SC3CN(C4=NCCS4)C3)[C@H](C)[C@H]12
inactive: max response (KB-3-1) 8.8% | outcome (NIH3T3 [1]) | outcome (HACAT) | outcome (HEK293T [2]) | Potency (MCC-13) | Potency (MKL-1) | Potency (NIH3T3 [3]) | Potency (UISO) | Potency (WaGa)

Cc1cc(NC(=O)Nc2ccc(N(C)C)cc2)c2cc(F)cc(F)c2n1
inactive: outcome (KB-3-1) | outcome (NIH3T3 [1]) | outcome (HACAT) | Potency (MCC-13) | Potency (MCC-26) | Potency (MKL-1) | Potency (MKL-2) | Potency (NIH3T3 [3]) | Potency (UISO) | Potency (WaGa)

C[C@H](CCC(=O)O)[C@H]1CC[C@H]2[C@H]3[C@@H](CC[C@]12C)[C@@]1(C)CC[C@@H](O)C[C@H]1C[C@@H]3O
inactive: max response (KB-3-1) 0.163% | max response (NIH3T3 [1]) -1.17% | outcome (HACAT) | outcome (HEK293T [2]) | Potency (MCC-13) | Potency (MCC-26) | Potency (MKL-1) | Potency (MKL-2) | Potency (UISO)

CCC(c1ccc(O)cc1)C(CC)c1ccc(O)cc1 (stereo unspecified)
inactive: max response (KB-3-1) 9.65% | outcome (NIH3T3 [1]) | outcome (HACAT) | Potency (MCC-13) | Potency (MCC-26) | Potency (MKL-1) | Potency (MKL-2) | Potency (NIH3T3 [3]) | Potency (UISO)

C[C@H](c1ccc(F)cc1CCCC(=O)O)N(c1cc(F)ccc1F)S(=O)(=O)c1ccc(Cl)cc1
inactive: max response (KB-3-1) -5.45% and 4.45% | max response (NIH3T3 [1]) -19.7% and 4.43% | outcome (HACAT) | outcome (HEK293T [2]) | Potency (MCC-13) | Potency (MKL-1) | Potency (MKL-2) | Potency (UISO) | Potency (WaGa) | Potency (C33A) | Potency (CAOV3) | Potency (CASKI) | Potency (Es-2) | Potency (HeLa) | Potency (Hek293T [4]) | Potency (JEG-3) | Potency (OV90)
